Assay results reported in PubChem BioAssay AID778 (Sanford-Burnham Center for Chemical Genomics, 2007).
Hit rate of the full screen: of about 96,000 compounds, about 20,000 (21%) were called active. The list is a sample of the results. Values without a mark were called inactive.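 Rule for the calls: active = CYP2C19 inhibition above a set limit at 5 µM in the primary screen (cut at about 50% in these data); inactive = the rest.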

biological target: Cytochrome P450 2C19 (Homo sapiens) (UniProt P33261); assay: blockers of cytochrome P450 2C19 activity – biochemical, luminescence, ADME assay, primary screen (AID 778); conditions: CYP2C19 Supersomes, luciferin-H EGE luminescence, 30 min; at 5 µM; hits give high values;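 note: plate controls were negative control wells for no effect and 2.5 mM tranylcypromine positive control for full effect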
Sequence (P33261 whole entry, looked up): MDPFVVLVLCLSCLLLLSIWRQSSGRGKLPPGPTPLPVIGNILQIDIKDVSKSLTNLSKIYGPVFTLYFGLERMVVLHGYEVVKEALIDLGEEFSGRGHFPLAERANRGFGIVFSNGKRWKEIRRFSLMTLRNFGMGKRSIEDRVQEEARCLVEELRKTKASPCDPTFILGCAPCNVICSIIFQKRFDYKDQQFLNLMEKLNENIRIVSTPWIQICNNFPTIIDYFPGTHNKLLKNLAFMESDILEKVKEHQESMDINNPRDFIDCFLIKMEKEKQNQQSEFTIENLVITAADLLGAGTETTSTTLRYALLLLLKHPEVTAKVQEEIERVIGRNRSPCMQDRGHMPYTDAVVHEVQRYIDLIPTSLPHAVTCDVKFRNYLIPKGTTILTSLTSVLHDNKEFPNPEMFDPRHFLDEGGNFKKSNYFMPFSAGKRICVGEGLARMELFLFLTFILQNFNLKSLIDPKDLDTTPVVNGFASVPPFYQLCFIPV

| SMILES | inhibition |
| --- | --- |
| O=C(Nc1nnc(SCc2ccccc2)s1)c1ccco1 | 2.5% |
| Cc1cccc(C)c1NC1=NC(=S)N(c2ccc(N(C)C)cc2)C1(C)C | -1% |
| Cc1ccc(S(=O)(=O)NC(C)C(=O)Nc2ccccc2C(=O)N2CCCC2)cc1 (stereo unspecified) | 21.6% |
| Cc1cccc(C)c1NC(=O)N1CC=C(n2c(=O)[nH]c3ccccc32)CC1 | -0.4% |
| CC(C)c1cc(C(N)=O)c(NC(=O)c2cccc(COc3ccc(Br)cc3)c2)s1 | 5.8% |
| O=C(NCCSc1ccccc1)c1ccco1 | 21.8% |
| CCCCNC(=S)NNC(=O)c1cc(C)on1 | 26.1% |
| COc1cc(C2C3C(=O)N(c4ccccc4)C(=O)C3ON2c2ccccc2)ccc1O (stereo unspecified) | 58.5% (active) |
| Cc1cccc(N2C(=O)SC(N(CC(=O)O)c3cccc(C)c3)C2=O)c1 (stereo unspecified) | 1.5% |
| COCCn1c(=S)[nH]c2cc(C(=O)NCCc3ccc(OC)c(OC)c3)ccc2c1=O | 17.7% |
| CC1CCN(CC(=O)c2c[nH]c3ccccc23)CC1 | 12.2% |
| CCCn1c(=O)c2ccccc2n2c(SCC(=O)/C(C#N)=C(\C)N)nnc12 | 4.2% |
| COC(=O)c1sc(NC(=O)c2csc3c2CCCC3)nc1C | -10.6% |
| Cc1ccnc(N2C(=O)c3ccccc3C2Nc2ccc3c(c2)OCCO3)c1 (stereo unspecified) | 93.2% (active) |
| Cc1ccc(-c2csc(NC(=O)c3cccs3)n2)cc1 | -2.3% |
| CC(C)CC(=O)N/C(N)=N/c1nc2ccccc2s1 | 36.7% |
| CN1CCN(CC(O)COCc2ccc3c(c2)OCO3)CC1 (stereo unspecified) | -20.9% |
| Cc1cccc(C(=O)Nc2ccc(CC(=O)O)cc2)c1 | -0.6% |
| Cc1cccc(NC(=O)Cn2cc(C(=O)c3ccco3)c3ccccc32)c1 | -13.3% |
| CC(CC(=O)Nc1cc(C(F)(F)F)ccc1Cl)c1ccccc1 (stereo unspecified) | 61% (active) |
| CN(CCO)Cc1csc2ccc(Br)cc12 | -8.9% |
| Cc1ccc(C)c(S(=O)(=O)N2CC(=O)Nc3ccccc32)c1 | 32.8% |
| CCn1c(=O)cc(O)c2ccccc21 | -18.1% |
| O=c1[nH]c(-c2cccs2)nc2ccccc12 | 1.4% |

| SMILES | inhibition |
| --- | --- |
| CC(C)(C)C(=O)c1cnc(Nc2ccccc2)s1 | 36.7% |
| COc1ccccc1N1CCN(CCCCOc2ccc(F)cc2)CC1 | 13.1% |
| COc1cc(C2C(C(=O)c3sc(C)nc3C)=C(O)C(=O)N2CCN(C)C)cc(OC)c1OC (stereo unspecified) | 76.7% (active) |
| Cc1cc(C)cc(OCc2nnc(SCC(=O)OC3CCCCC3)o2)c1 | 4.2% |
| Cc1cccc(-n2c(N)cc(=O)nc2SC(C)C(=O)NC2CCCCC2)c1 (stereo unspecified) | 12.9% |
| Cc1ccc(-c2nc(C)sc2CC(=O)O)cc1 | 29.8% |
| O=S1(=O)CCN(Cc2ccccc2Cl)CC1 | 35.5% |
| Cc1cccc(N2C(=O)C3C(c4ccccc4)OC4(C(=O)c5ccccc5C4=O)C3C2=O)c1 (stereo unspecified) | -10.6% |
| CCC(C)Sc1nc(C)nc2c1c(=O)n(C)c(=O)n2C (stereo unspecified) | 32.5% |
| O=S(=O)(c1cccs1)N1CCN(Cc2ccccc2)CC1 | 98.1% (active) |
| O=C(/C=C/c1cccs1)c1cc(Cl)ccc1OC(=O)N1CCOCC1 | 90.6% (active) |
| COCCCNC(NC(=O)c1ccc(C)cc1)C(Cl)(Cl)Cl (stereo unspecified) | 24.3% |
| O=C(CCC(=O)N1CCN(S(=O)(=O)c2ccccc2)CC1)NC1CCCc2ccccc21 (stereo unspecified) | 17.7% |
| O=C(CSc1nnc(-c2ccccn2)n1-c1ccccc1)Nc1ccc2c(c1)OCO2 | 5% |
| CC(=O)c1c(N2CCOCC2)nc(=S)n(-c2cc(C)ccc2C)c1C | -10.5% |
| CCCSC1=C(C#N)C(c2ccccc2C)C(C(=O)OC)C(=O)N1 (stereo unspecified) | 41% |
| CC12CN3CC(C)(CN(C1)C3c1ccc(Cl)cc1Cl)C2=O (stereo unspecified) | 20.4% |
| CCN(Cc1ccccc1)C(=O)CSc1nc(C)cc2c1C(=O)OC2 | 72.3% (active) |
| Cc1ccc(SCC2=NNC(=O)C2)cc1 | 7.6% |
| CCCC(=O)Nc1ccccc1N1CCN(C(=O)c2ccccc2)CC1 | 33% |
| CSc1nnc(-c2ccncc2)n1CCCN1CCCC1=O | -0.2% |
| CCCn1c(SCC(=O)c2ccc3c(c2)OCCO3)nnc1C(C)C | 16.5% |
| CCOC(=O)C1(C(F)(F)F)N=C(N(C)C)OC(N(C)C)=N1 | -7.2% |
| Cc1cccc(N(CC(=O)N2CCOCC2)S(C)(=O)=O)c1 | 3.3% |

| SMILES | inhibition |
| --- | --- |
| CCc1c(C)c2c(C)[nH]nc2oc1=O | 34% |
| CCOc1ccc(NC(=O)N(CCC(C)C)C(C)c2ccco2)cc1 (stereo unspecified) | 24.3% |
| CCN(CC(=O)NCc1cccs1)c1nnnn1-c1ccccc1 | 27.1% |
| CC1(C)C(=O)C2(CCCCC2)C(=O)OC1c1cccs1 (stereo unspecified) | 15.1% |
| CN1C(=O)CC(N2CCN(c3ccccn3)CC2)C1=O (stereo unspecified) | 17.8% |
| CCOC(=O)c1ccn(-c2nc(-c3ccco3)cc(C(F)(F)F)n2)n1 | 9.7% |
| Cn1c(=O)c2cn(-c3cccc4ccccc34)cc2n(C)c1=O | 49.2% |
| CC(C)Nc1ncnc2c1nnn2Cc1ccccc1 | 59.5% (active) |
| CCCc1nc2ccccc2c(C(=O)OCc2nnc(-c3cc(OC)c(OC)c(OC)c3)o2)c1CC | 69.1% (active) |
| CCOC(=O)c1sc(NC(=O)CSc2nnc(-c3ccco3)o2)c(C(=O)OCC)c1C | 25.2% |
| O=C(CC1CCCCC1)Nc1c2c(nn1-c1ccc(F)cc1)CS(=O)(=O)C2 | 5% |
| Cc1noc(/C=C/c2ccco2)c1S(=O)(=O)N1CCC(C(=O)N2CCc3ccccc32)CC1 | 24.1% |
| COc1cc(/C=N/Nc2nn3cnnc3c3ccccc23)cc(OC)c1OC | 18.8% |
| O=C(Oc1cccnc1)c1cc2ccccc2oc1=O | -9.9% |
| CCC(=O)c1c[nH]c(C(=O)NCC2CCCO2)c1 (stereo unspecified) | -4.8% |
| Cc1nnc(SCC(=O)NC(=O)NC2CCCC2)n1N | 3.5% |
| Cc1ccc(Cn2ccc(NC(=O)c3cc(C(C)C)on3)n2)cc1 | 97.2% (active) |
| COc1ccc(C)cc1S(=O)(=O)NCCc1ccccc1 | 54.1% (active) |
| CC(=O)Nc1ccc(S(=O)(=O)N2CCSCC2)cc1 | 11.2% |
| CC(CNC(=O)c1ccc(Br)o1)NC(=O)c1ccc(Br)o1 (stereo unspecified) | 10.7% |
| CCc1ccc2nc3sc(C(=O)Nc4nnc(CC)s4)c(N)c3cc2c1 | 39.6% |
| COc1ccccc1NC(=O)c1ccc2nc(N3C(=O)CCC3=O)sc2c1 | 13.6% |
| CC(C)C(=O)N1CCN(CCN=CC2=C(O)CC(c3ccco3)CC2=O)CC1 (stereo unspecified) | 2.8% |
| CC(=O)NC(C)(C)C1CC=C(C)/C(=N\O)C1 (stereo unspecified) | 2.5% |

| SMILES | inhibition |
| --- | --- |
| CSC1=NCCN1C(=O)c1ccc(S(=O)(=O)N2CCOCC2)cc1 | 13.3% |
| CCOC(=O)c1c(C(C#N)C#N)cc(C)nc1C | -4.1% |
| N#Cc1nc(-c2ccc(OCc3ccccc3)cc2)oc1NCCCN1CCOCC1 | 7.4% |
| CCc1c(C)nc2ncnn2c1N1CCC(C(=O)NCc2ccc3c(c2)OCO3)CC1 | 17.6% |
| O=C(CN1CCOCC1)Nc1c2c(nc3c1CCC3)CCC2 | -3% |
| COc1ccc(-c2oc(/N=C/N3CCCC3)c(C#N)c2-c2ccc(OC)cc2)cc1 | 59.3% (active) |
| FC(F)(F)c1nnc2sc(-c3ccco3)nn12 | 10.3% |
| CCn1c(=N)c(C(=O)NCCCOC)cc2c(=O)n3cccc(C)c3nc21 | -9.8% |
| Cc1nc2ccccc2c2oc(C(=O)NCC3CCCO3)cc12 (stereo unspecified) | -8.4% |
| CC(C)(CSc1nncn1/N=C/c1ccco1)NS(=O)(=O)c1ccc(Cl)cc1 | 53.3% (active) |
| CCOC(=O)c1nc(Nc2ccc(C(=O)OC)cc2)c2ccccc2n1 | 49.1% |
| O=C(c1ccco1)N1CCN(C(=O)C2c3ccccc3Oc3ccccc32)CC1 | 88.7% (active) |
| Cc1ccc2c(CSc3nncs3)cc(=O)oc2c1 | 86.8% (active) |
| CC12c3ccccc3C(c3ccccc31)C1C(=O)N(Cc3cccnc3)C(=O)C12 (stereo unspecified) | 81.2% (active) |
| O=C1CN(C(=O)COC(=O)C2CC(=O)N(Cc3ccco3)C2)c2ccccc2N1 (stereo unspecified) | -8.7% |
| COc1ccccc1CNC(=O)C1CCN(c2nc3ccccc3o2)CC1 | 3.5% |
| Cc1nn(Cc2ccc(C(=O)N3N=C(C(F)F)CC3(O)C(F)F)cc2)c(C)c1[N+](=O)[O-] (stereo unspecified) | 10% |
| COc1cc(/C=C2\SC(=S)N(Nc3ncc(C(F)(F)F)cc3Cl)C2=O)cc(OC)c1OC | 31.7% |
| CCOC(=O)N1CCN(C(=O)CN(c2ccc(C)c(C)c2)S(=O)(=O)c2ccccc2)CC1 | 63.2% (active) |
| Cc1cc(N2C(=O)C(=O)/C(=C(/O)c3ccc(Cl)cc3)C2c2cccc(Br)c2)no1 (stereo unspecified) | -6.1% |
| COc1ccc(-n2nnnc2SCC(=O)c2ccc(OC)c(OC)c2)cc1 | 66.5% (active) |
| Cn1cc([N+](=O)[O-])c(C(=O)Nc2ccc3c(c2)OCCO3)n1 | 43.6% |
| O=C(Cn1cnc2ccccc2c1=O)NCC1COc2ccccc2O1 (stereo unspecified) | 22.7% |
| COc1ccc(CCNC(=O)COC(=O)c2ccc[nH]c2=O)cc1 | -10.2% |
